Test results from PubChem BioAssay (NCATS).
Inconclusive results are not listed. The source made the active and inactive calls. The call rests on the fitted dose curve; in most records, active means well fitted inhibition curve with a large enough effect; inconclusive means small, poorly fitted or top-dose-only effect; inactive means flat fitted curve, though single readings scatter.

Assays:
Assay in all cases: qHTS profiling for inhibitors of Plasmodium falciparum proliferation (AID 504749); further: nearly all actives have a fitted effect of over 60% in size
Conditions in all cases: P. falciparum in erythrocytes, SYBR Green DNA, 72 h; series mostly up to 28.7 µM
AS120 = system: AS120
Outline: (§1)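 SYBR Green fluorescence (ex 485 nm, em 535 nm) reports parasite DNA after 72 h compound exposure of infected red cells at 0.3% parasitemia, 2.5% hematocrit; signal normalized to 0.29 uM artemisinin and vehicle wells.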

ATS189 = system: ATS189
Outline: as §1

CP185 = system: CP185
Outline: as §1

CP191 = system: CP191
Outline: as §1

CP192 = system: CP192
Outline: as §1

CP194 = system: CP194
Outline: as §1

CP201 = system: CP201
Outline: as §1

CP237 = system: CP237
Outline: as §1

CP238 = system: CP238
Outline: as §1

CP247 = system: CP247
Outline: as §1

CP265 = system: CP265
Outline: as §1

CP266 = system: CP266
Outline: as §1

CP268 = system: CP268
Outline: as §1

CP305 = system: CP305
Outline: as §1

DIV30 = system: DIV30
Outline: as §1

HB3 = system: HB3
Outline: as §1

P94_40 = system: P94_40
Outline: as §1

PC49 = system: PC49
Outline: as §1

TAB109 = system: TAB109
Outline: as §1

TAB113 = system: TAB113
Outline: as §1

Measured: Potency

N[C@@H](Cc1ccccc1)C(=O)O
inactive: all assays above

COc1cccc2c1C(=O)c1c(O)c3c(c(O)c1C2=O)C[C@](O)(C(=O)CO)C[C@@H]3O[C@H]1C[C@H](N)[C@@H](O)[C@H](C)O1
inactive: all assays above

CC1(C)[C@@H]2CC[C@]1(C)[C@@H](OC(=O)CSC#N)C2
inactive: all assays above
